PubChem BioAssay (Tox21)
Calls of active or inactive are those of the source. The call rests on the fitted dose curve; in most records, active means well fitted curve in the direction sought with a large enough effect in the repeat runs; inconclusive means weak or mixed curves; inactive means flat fitted curve, though single readings scatter.

Experiment: qHTS assay to test for compound auto fluorescence at 590 nm (red) in HepG2 cells (AID 720674)
Details: HepG2 autofluorescence, red 540/590 nm, 1 h; series mostly up to 91.3 µM; fluorescence, relative to Rose Bengal: at the top concentration
In short: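 Red autofluorescence (Ex/Em 540/590 nm, Rose Bengal sodium equivalents) was measured in HepG2 cells, 2,000 per well in MEM plus 10% FBS, plated overnight at 37 C. Readings were taken 1 hr after adding 23 nL compound or DMSO, at 37 C and 5% CO2.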
On the % scale 0 is the no-effect control and ±100 the full control effect.

Compound | fluorescence, relative to Rose Bengal | outcome
CC(O)COC(C)(C)C (stereo not given) | -0.068% (inactive) | –
C[C@]12CCC(=O)C=C1CC[C@H]1[C@@H]3CC[C@](O)(C(=O)CO)[C@@]3(C)C[C@H](O)[C@@]12F | – | inactive
CCCCC1CCC(O)CC1 (stereo not given) | -0.0183% (inactive) | –
CC(=O)O[C@H]1C[C@@H]2CC[C@@]1(C)C2(C)C | -0.0103% (inactive) | –
CCCCCCCCCCOC(C)=O | -0.0697% (inactive) | –
C=C(C)[C@@H]1CC=C(C)CC1 | -0.658% (inactive) | –
O=C[O][Al]([O]C=O)[O]C=O | 0.15% (inactive) | –
C#CCN[C@@H]1CCc2ccccc21 | -0.672% [at 46 µM] (inactive) | –
Cc1c(N)cccc1Cl | 0.0036% (inactive) | –
c1ccc(B(c2ccccc2)c2ccccc2)cc1 | 0.243% (inactive) | –
O=C1CCCCO1 | -0.415% (inactive) | –
OCC1CCC(CO)CC1 (stereo not given) | -0.156% (inactive) | –
CC1(C)O[C@H]2CC(=O)OC[C@]23[C@H]2CC[C@@]4(C)[C@H](c5ccoc5)OC(=O)[C@H]5O[C@]54[C@]2(C)C(=O)C[C@@H]13 | 0.474% [at 46 µM] (inactive) | –
Cn1c(=O)c2[nH]c(Br)nc2n(C)c1=O | -0.0113% [at 46 µM] (inactive) | –
c1ccc2cnccc2c1 | 0.0242% (inactive) | –
CC1=NN(c2ccc(S(=O)(=O)O)cc2)C(=O)C1 | 0.108% (inactive) | –

Compound | fluorescence, relative to Rose Bengal | outcome
C=CCCCC | -0.075% [at 95.7 µM] (inactive) | –
O=C(NCN1CCOCC1)c1cnccn1 | 0.51% [at 46 µM] (inactive) | –
N#Cc1cscn1 | 0.0069% (inactive) | –
CN1CCOC(c2ccccc2)c2ccccc2C1 (stereo not given) | -0.228% [at 18.6 µM] (inactive) | –
c1ccc2c(CC3=NCCN3)cccc2c1 | – | inactive
CC12CCC(C1)C(C)(C)C2O (stereo not given) | -0.2% (inactive) | –
CC/C(C)=N\O[Si](C)(O/N=C(\C)CC)O/N=C(\C)CC | 0.0498% [at 95.7 µM] (inactive) | –
O=[N+]([O-])c1c(Cl)cc(Cl)cc1Cl | -0.114% (inactive) | –
CC(C)CO | 0.118% [at 95.7 µM] (inactive) | –
[O]=[Mo](=[O])=[O] | -0.0279% [at 18.6 µM] (inactive) | –
CC1=C(C(=O)O)N2C(=O)[C@@H](NC(=O)[C@H](N)C3=CCC=CC3)[C@H]2SC1 | 0.177% [at 46 µM] (inactive) | –
CO/N=C(/C(=O)N[C@@H]1C(=O)N2C(C(=O)[O-])=C(C[n+]3ccn4ncccc43)CS[C@H]12)c1nsc(N)n1 | – | inactive
C=CC/C=C/C | -0.37% [at 95.7 µM] (inactive) | –
CC(C)CCOC(=O)c1ccccc1 | 0.274% (inactive) | –
CCO | -0.14% [at 95.7 µM] (inactive) | –
O=Cc1ccccc1Cl | -0.0606% (inactive) | –

Experiment: qHTS assay to test for compound auto fluorescence at 535 nm (green) in HepG2 cells (AID 720675)
Details: green autofluorescence 485/535 nm, 1 h; series mostly up to 91.3 µM; fluorescence, % of fluorescein control: at the top concentration

Compound | fluorescence, % of fluorescein control | outcome
CC(O)COC(C)(C)C (stereo not given) | 0.0402% (inactive) | –
C[C@]12CCC(=O)C=C1CC[C@H]1[C@@H]3CC[C@](O)(C(=O)CO)[C@@]3(C)C[C@H](O)[C@@]12F | – | inactive
CCCCC1CCC(O)CC1 (stereo not given) | -0.0006% (inactive) | –
CC(=O)O[C@H]1C[C@@H]2CC[C@@]1(C)C2(C)C | 0.015% (inactive) | –
CCCCCCCCCCOC(C)=O | -0.0332% (inactive) | –
C=C(C)[C@@H]1CC=C(C)CC1 | -0.106% (inactive) | –
O=C[O][Al]([O]C=O)[O]C=O | 0.11% (inactive) | –
C#CCN[C@@H]1CCc2ccccc21 | -0.235% [at 46 µM] (inactive) | –
Cc1c(N)cccc1Cl | 0.0942% (inactive) | –
c1ccc(B(c2ccccc2)c2ccccc2)cc1 | -0.0065% (inactive) | –
O=C1CCCCO1 | -0.0083% (inactive) | –
OCC1CCC(CO)CC1 (stereo not given) | 0.0777% (inactive) | –
CC1(C)O[C@H]2CC(=O)OC[C@]23[C@H]2CC[C@@]4(C)[C@H](c5ccoc5)OC(=O)[C@H]5O[C@]54[C@]2(C)C(=O)C[C@@H]13 | 0.0419% [at 46 µM] (inactive) | –
Cn1c(=O)c2[nH]c(Br)nc2n(C)c1=O | -0.0534% [at 46 µM] (inactive) | –
c1ccc2cnccc2c1 | 0.0905% (inactive) | –
CC1=NN(c2ccc(S(=O)(=O)O)cc2)C(=O)C1 | -0.0773% (inactive) | –
CCCCOCC(C)O (stereo not given) | -0.0076% [at 95.7 µM] (inactive) | –

Compound | fluorescence, % of fluorescein control | outcome
C=CCCCC | -0.0124% [at 95.7 µM] (inactive) | –
O=C(NCN1CCOCC1)c1cnccn1 | 0.006% [at 46 µM] (inactive) | –
N#Cc1cscn1 | 0.118% (inactive) | –
COC(=O)c1cccc(Cl)c1 | 0.0105% (inactive) | –
CN1CCOC(c2ccccc2)c2ccccc2C1 (stereo not given) | 0.0561% [at 18.6 µM] (inactive) | –
c1ccc2c(CC3=NCCN3)cccc2c1 | – | inactive
CC12CCC(C1)C(C)(C)C2O (stereo not given) | 0.0118% (inactive) | –
CC/C(C)=N\O[Si](C)(O/N=C(\C)CC)O/N=C(\C)CC | -0.0836% [at 95.7 µM] (inactive) | –
O=[N+]([O-])c1c(Cl)cc(Cl)cc1Cl | 0.0872% (inactive) | –
CC(C)CO | -0.079% [at 95.7 µM] (inactive) | –
[O]=[Mo](=[O])=[O] | 0.0234% [at 18.6 µM] (inactive) | –
CC1=C(C(=O)O)N2C(=O)[C@@H](NC(=O)[C@H](N)C3=CCC=CC3)[C@H]2SC1 | -0.0763% [at 46 µM] (inactive) | –
CO/N=C(/C(=O)N[C@@H]1C(=O)N2C(C(=O)[O-])=C(C[n+]3ccn4ncccc43)CS[C@H]12)c1nsc(N)n1 | – | inactive
C=CC/C=C/C | 0.0362% [at 95.7 µM] (inactive) | –
CC(C)CCOC(=O)c1ccccc1 | 0.0161% (inactive) | –
CCO | 0.0217% [at 95.7 µM] (inactive) | –
O=Cc1ccccc1Cl | 0.0021% (inactive) | –

Experiment: qHTS assay to test for compound auto fluorescence at 460 nm (blue) in HEK293 cells (AID 720678)
Details: blue autofluorescence 405/460 nm; series mostly up to 91.3 µM; fluorescence, % of triamterene: at the top concentration
In short: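 Intrinsic compound fluorescence is recorded in live HEK293 cultures after overnight incubation at 37C, 5% CO2, using excitation 405 nm and emission 460 nm. Values are referenced to triamterene.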

Compound | fluorescence, % of triamterene | outcome
CC(O)COC(C)(C)C (stereo not given) | -0.0478% (inactive) | –
C[C@]12CCC(=O)C=C1CC[C@H]1[C@@H]3CC[C@](O)(C(=O)CO)[C@@]3(C)C[C@H](O)[C@@]12F | – | inactive
CCCCC1CCC(O)CC1 (stereo not given) | 0.154% (inactive) | –
CC(=O)O[C@H]1C[C@@H]2CC[C@@]1(C)C2(C)C | -0.0375% (inactive) | –
CCCCCCCCCCOC(C)=O | -0.0285% (inactive) | –
C=C(C)[C@@H]1CC=C(C)CC1 | 0.173% (inactive) | –
O=C[O][Al]([O]C=O)[O]C=O | -0.0373% (inactive) | –
C#CCN[C@@H]1CCc2ccccc21 | -0.0262% [at 46 µM] (inactive) | –
Cc1c(N)cccc1Cl | -0.0803% (inactive) | –
c1ccc(B(c2ccccc2)c2ccccc2)cc1 | -0.0255% (inactive) | –
O=C1CCCCO1 | 0.135% (inactive) | –
OCC1CCC(CO)CC1 (stereo not given) | 0.0148% (inactive) | –
CC1(C)O[C@H]2CC(=O)OC[C@]23[C@H]2CC[C@@]4(C)[C@H](c5ccoc5)OC(=O)[C@H]5O[C@]54[C@]2(C)C(=O)C[C@@H]13 | 0.17% [at 46 µM] (inactive) | –
Cn1c(=O)c2[nH]c(Br)nc2n(C)c1=O | -0.0198% [at 46 µM] (inactive) | –
c1ccc2cnccc2c1 | 0.0858% (inactive) | –
CC1=NN(c2ccc(S(=O)(=O)O)cc2)C(=O)C1 | -0.104% (inactive) | –
CCCCOCC(C)O (stereo not given) | -0.408% [at 95.7 µM] (inactive) | –

Compound | fluorescence, % of triamterene | outcome
C=CCCCC | 0.0111% [at 95.7 µM] (inactive) | –
O=C(NCN1CCOCC1)c1cnccn1 | -0.163% [at 46 µM] (inactive) | –
N#Cc1cscn1 | -0.018% (inactive) | –
COC(=O)c1cccc(Cl)c1 | -0.0248% (inactive) | –
CN1CCOC(c2ccccc2)c2ccccc2C1 (stereo not given) | -0.11% [at 18.6 µM] (inactive) | –
c1ccc2c(CC3=NCCN3)cccc2c1 | – | inactive
CC12CCC(C1)C(C)(C)C2O (stereo not given) | 0.0283% (inactive) | –
CC/C(C)=N\O[Si](C)(O/N=C(\C)CC)O/N=C(\C)CC | 0.0122% [at 95.7 µM] (inactive) | –
O=[N+]([O-])c1c(Cl)cc(Cl)cc1Cl | 0.0175% (inactive) | –
CC(C)CO | 0.0537% [at 95.7 µM] (inactive) | –
[O]=[Mo](=[O])=[O] | 0.132% [at 18.6 µM] (inactive) | –
CC1=C(C(=O)O)N2C(=O)[C@@H](NC(=O)[C@H](N)C3=CCC=CC3)[C@H]2SC1 | -0.0672% [at 46 µM] (inactive) | –
CO/N=C(/C(=O)N[C@@H]1C(=O)N2C(C(=O)[O-])=C(C[n+]3ccn4ncccc43)CS[C@H]12)c1nsc(N)n1 | – | inactive
C=CC/C=C/C | 0.0092% [at 95.7 µM] (inactive) | –
CC(C)CCOC(=O)c1ccccc1 | 0.0007% (inactive) | –
CCO | 0.286% [at 95.7 µM] (inactive) | –
O=Cc1ccccc1Cl | 0.0266% (inactive) | –
